The results in this text go back to PubChem BioAssay.

Potency and affinity values are given separately. The source made the active and inactive calls. The rule behind the calls is not given here.

One assay can be described thus: A2780 cell killing – plate reader, dry powder samples, cytotoxicity control, dose response (AID 743046).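 Note: 0% = neutral control wells and -100% = cytotoxic reference compound.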 To be noted: A2780 ovarian cancer cytotoxicity; series mostly up to 35 µM; activity change, negative = cytotoxicity: at the top concentration.
On to `C[C@H]1CCCCO[C@H](CN(C)Cc2ccc(C(F)(F)F)cc2)[C@@H](C)CN([C@@H](C)CO)C(=O)c2cc(NC(=O)c3ccccc3)ccc2O1`, for which the “activity change, negative = cytotoxicity” value was 8.47% [at 16 µM] (inactive).
Still for that read-out and setting: the figure for `COc1ccc(-c2ccc(C3[C@@H]4CN(C(=O)Nc5cccc(F)c5)C[C@H]3N4)cc2)cc1` (stereo not given in full) is 6.2% (inactive); for `C[C@H]1CCCCO[C@H](CN(C)Cc2ccc(C(F)(F)F)cc2)[C@@H](C)CN([C@@H](C)CO)C(=O)c2cc(NS(=O)(=O)c3ccc(Cl)cc3)ccc2O1` it is -4.31% (inactive); for `COc1ccc(S(=O)(=O)Nc2ccc3c(c2)C(=O)N([C@@H](C)CO)C[C@H](C)[C@@H](CN(C)Cc2ccc(C(F)(F)F)cc2)OCCCC[C@H](C)O3)cc1` it is -9.24% (inactive).
On the same count and under the same terms, the figure for `C[C@@H]1CN([C@@H](C)CO)C(=O)c2cc(NC(=O)c3ccccc3)ccc2O[C@@H](C)CCCCO[C@@H]1CN(C)Cc1ccc(C(F)(F)F)cc1` is 27.9% (inactive); for `Cc1ccc(S(=O)(=O)CC(CN2CCCCC2)N2CCCCC2)cc1` (stereo not given) it is 47.4% [at 50 µM] (inactive).
Still for that read-out and setting: the figure for `Cc1nc2sc(C(c3ccco3)N3CCN(C(c4ccccc4)c4ccccc4)CC3)c(O)n2n1` (stereo not given) is 11% [at 50 µM] (inactive).
Take `C[C@H](CO)N1C[C@H](C)[C@H](CN(C)Cc2ccc(C(F)(F)F)cc2)OCCCC[C@H](C)Oc2ccc(NS(=O)(=O)c3ccccc3)cc2C1=O`: the “activity change, negative = cytotoxicity” value is -11.3% (inactive).
On the same count and under the same terms, the figure for `C[C@@H]1CN([C@H](C)CO)C(=O)c2cc(NS(=O)(=O)c3ccc(Cl)cc3)ccc2O[C@@H](C)CCCCO[C@@H]1CN(C)Cc1ccccc1` is -7.32% (inactive); for `C[C@@H]1CCCCO[C@@H](CN(C)S(=O)(=O)c2ccc(Cl)cc2)[C@H](C)CN([C@H](C)CO)C(=O)c2cc(NS(=O)(=O)c3ccc(F)cc3)ccc2O1` it is -6.43% (inactive); for `Cc1ccccc1CNC(=O)C1CCCN(c2nnc(C)c3c(C)n(-c4ccccc4)nc23)C1` (stereo not given) it is -17.7% [at 50 µM] (inactive).
Still for that read-out and setting: the figure for `CCN(CC(=O)Nc1c(F)cccc1F)C(=O)c1cc(S(=O)(=O)N(C)C)ccc1N1CCCC1` is 16.3% [at 50 µM] (inactive); for `CCCn1c(C)cc(C(=O)CN2C(=O)c3ccccc3S2(=O)=O)c1C` it is 14.2% [at 50 µM] (inactive).
In the case of `N#C[C@@H]1[C@H](c2ccc(C#CC3CCCCC3)cc2)[C@H](CO)N1S(=O)(=O)c1ccccc1`, the “activity change, negative = cytotoxicity” value is -28.7% (inactive).
Still for that read-out and setting: the figure for `Cc1ccc(S(=O)(=O)Nc2ccc3c(c2)CC(=O)N([C@H](C)CO)C[C@H](C)[C@H](CN(C)S(=O)(=O)c2ccc(F)cc2)O3)cc1` is -3.73% (inactive).
Same read-out and setting: the figure for `C[C@H]1CCCCO[C@@H](CN(C)Cc2ccc(C(F)(F)F)cc2)[C@@H](C)CN([C@@H](C)CO)C(=O)c2cc(NC(=O)c3ccccc3)ccc2O1` is 7.3% [at 16 µM] (inactive); for `C[C@H]1CN([C@@H](C)CO)C(=O)Cc2cc(NC(=O)NC3CCCCC3)ccc2O[C@H]1CN(C)S(=O)(=O)c1ccc(Cl)cc1` it is 0.796% (inactive); for `C[C@@H]1CN([C@@H](C)CO)C(=O)Cc2cc(NS(=O)(=O)c3ccc(Cl)cc3)ccc2O[C@H]1CN(C)Cc1ccc(Oc2ccccc2)cc1` it is 96.3% (inactive).
With `C[C@@H]1CCCCO[C@@H](CN(C)C(=O)Nc2cccc3ccccc23)[C@H](C)CN([C@H](C)CO)C(=O)c2cc(NS(=O)(=O)c3ccc(F)cc3)ccc2O1`, the “activity change, negative = cytotoxicity” value was 12.5% (inactive).
Still for that read-out and setting: the figure for `Cc1ccc(S(=O)(=O)N(C)C[C@H]2Oc3cc(C#Cc4ccncc4)ccc3S(=O)(=O)N([C@@H](C)CO)C[C@@H]2C)cc1` is 16.7% (inactive).

The nature of another assay: OVCAR8 cell viability loss – plate reader, dry powder samples, PAX8 project, dose response (AID 743197). As to conditions: series mostly up to 35 µM; activity change, negative = cytotoxicity: at the top concentration.
As for `C[C@H]1CCCCO[C@H](CN(C)Cc2ccc(C(F)(F)F)cc2)[C@@H](C)CN([C@@H](C)CO)C(=O)c2cc(NC(=O)c3ccccc3)ccc2O1`, the “activity change, negative = cytotoxicity” value was -15.2% (inactive).
Same read-out and setting: next, `C[C@H]1CN([C@@H](C)CO)C(=O)c2cc(NS(=O)(=O)c3ccccc3)ccc2O[C@@H]1CN(C)Cc1ccc(Oc2ccccc2)cc1`: -14.4% (inactive).
Same read-out and setting: next, `COc1cccc(-c2ccc([C@H]3[C@@H](CO)N(C(=O)Cc4ccccc4)[C@H]3C#N)cc2)c1`: 26.4% (inactive); `C[C@@H]1CN([C@H](C)CO)C(=O)c2cc(NS(=O)(=O)c3ccc(Cl)cc3)ccc2O[C@@H](C)CCCCO[C@@H]1CN(C)Cc1ccccc1`: 17.5% (inactive); `C[C@@H]1CCCCO[C@@H](CN(C)S(=O)(=O)c2ccc(Cl)cc2)[C@H](C)CN([C@H](C)CO)C(=O)c2cc(NS(=O)(=O)c3ccc(F)cc3)ccc2O1`: 0.971% (inactive).
The same measure, in the same setting: the figure for `C[C@H](CO)N1C[C@H](C)[C@H](CN(C)S(=O)(=O)c2ccc(Cl)cc2)OCCCC[C@H](C)Oc2ccc(NC(=O)Nc3ccc(C(F)(F)F)cc3)cc2C1=O` is 5.56% (inactive).
For the molecule `N#C[C@@H]1[C@H](c2ccc(C#CC3CCCCC3)cc2)[C@H](CO)N1S(=O)(=O)c1ccccc1`, the “activity change, negative = cytotoxicity” value was -6.68% (inactive).
Still for that read-out and setting: the figure for `Cc1ccc(S(=O)(=O)Nc2ccc3c(c2)CC(=O)N([C@H](C)CO)C[C@H](C)[C@H](CN(C)S(=O)(=O)c2ccc(F)cc2)O3)cc1` is 8.94% (inactive); for `C[C@H]1CN([C@@H](C)CO)C(=O)Cc2cc(NC(=O)NC3CCCCC3)ccc2O[C@H]1CN(C)S(=O)(=O)c1ccc(Cl)cc1` it is -2.15% (inactive); for `C[C@H](CO)N1C[C@H](C)[C@H](CN(C)S(=O)(=O)c2ccc(Cl)cc2)OCCCC[C@H](C)Oc2ccc(NS(=O)(=O)c3ccc(F)cc3)cc2C1=O` it is 4.24% (inactive).
